# Assay results taken from PubChem BioAssay (NCATS).
# Records with an inconclusive call do not appear. Calls of active or inactive are those of the source. Calls come from the whole dose curve; as a rule, active = well fitted inhibition curve with a large enough effect; inconclusive = small, poorly fitted or top-dose-only effect; inactive = no such curve, though single readings can be large or run the other way.
# Target: Calcium and integrin-binding protein 1 (Homo sapiens) (UniProt Q99828)
# Test: Confirmatory qHTS for Identification of Calcium Integrin Binding Protein 1 (CIB1) Competitor (AID 1508617); note: nearly all actives have a fitted effect of over 65% in size
# Conditions: CIB1 binding competition assay, biochemical qHTS; series mostly up to 114 µM; activity change, negative = inhibition: at the top concentration
# Procedure, shortened: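 Confirmatory qHTS measures displacement of a FITC-alphaIIb peptide (100 nM) from CIB1-GST (1 uM) by fluorescence polarization. Calcium-containing HEPES buffer, pH 7.4; two 15 min room-temperature incubations.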
# % is set by controls: 0 for no effect and ±100 for the full control effect; potency is the fitted concentration of half-maximal effect.
# Sequence of Calcium and integrin-binding protein 1 (Homo sapiens) (Q99828 whole entry, looked up): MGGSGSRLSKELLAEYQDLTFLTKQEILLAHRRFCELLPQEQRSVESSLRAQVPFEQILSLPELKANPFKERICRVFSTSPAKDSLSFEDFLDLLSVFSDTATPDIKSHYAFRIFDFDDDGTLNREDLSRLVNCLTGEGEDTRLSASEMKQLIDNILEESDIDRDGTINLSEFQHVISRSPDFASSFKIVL
SMILES,"activity change, negative = inhibition",Potency
C/C(=C\c1ccc2c(c1)OCO2)C1Nc2cccc3cccc(c23)N1,-15.1% (inactive),
CCc1ccc(NC(=O)C(=O)NNC(=O)c2cccs2)cc1,9.89% (inactive),
O=C(Cc1ccccc1)NC(c1ccco1)c1cc(Cl)c2cccnc2c1O (stereo not given),30.8% (inactive),
O=C1CCCC2=C1C(c1ccn[nH]1)N=C(Nc1nc3ccccc3o1)N2 (stereo not given),-12.4% (inactive),
O=C(Cc1ccc(Cl)c(Cl)c1)Nc1ccc([S+](=O)([O-])Nc2nnc(-c3ccccn3)s2)cc1,,35.5 µM (active)
CCOc1ccc(CCNC(C)=O)cc1OCC,11.5% (inactive),
O=[S+]([O-])(Nc1nccs1)c1ccc(NCc2cc(Cl)cc(Br)c2O)cc1,-19.8% (inactive),
O=C(NC(c1ccco1)c1cc(Cl)c2cccnc2c1O)c1cccs1 (stereo not given),17% (inactive),
NC(=O)c1ccc(O)c2ncccc12,10.5% (inactive),
O=C1CCCC2=C1C1(CCOCC1)N=C(Nc1nc3ccccc3o1)N2,4.17% (inactive),
CSc1cc2c(s1)c1cnn(Cc3cccc(N)c3)c(=O)c1n2C,,39.8 µM (active)
CC1(C)N=C(Nc2nc3ccccc3o2)NC2=C1C(=O)CCC2,2.42% (inactive),
Cc1ccccc1NC(=O)CN1C(=O)N/C(=C\c2cn(-c3cccc(C(=O)O)c3)cn2)C1=O,-7.84% (inactive),
COc1ccccc1Nc1cc2ccccc2c(=O)[nH]1,,39.8 µM (active)
O=C1CCCC2=C1C(c1ccncc1)N=C(Nc1nc3ccccc3o1)N2 (stereo not given),3.16% (inactive),
CN1CCN(c2ccc(-c3cc(O)c4ncccc4c3)cc2)CC1,4.19% (inactive),
CS(=O)(=O)c1ccc(C(=O)OCC(=O)N2CCC(Cc3ccccc3)CC2)cc1[N+](=O)[O-],-17.9% (inactive),
O=C(NNC(=O)c1nc2ccccc2[nH]1)OCc1ccccc1,-15.9% (inactive),
O=C(c1ccc(-c2cc(O)c3ncccc3c2)cc1)N1CCNCC1,-5.78% (inactive),
CC(C)(C)OC(=O)CC(=O)NNC(=O)c1nc2ccccc2[nH]1,-2.1% (inactive),

SMILES,"activity change, negative = inhibition",Potency
CC(C)c1nc(Nc2nc3ccccc3o2)nc2c1CCCC2,-13.5% (inactive),
O=C(NCCCN1CCNCC1)c1cccc(-c2cc(O)c3ncccc3c2)c1,-7.42% (inactive),
COC(=O)c1ccc(O)c2ncc(-c3ccc(C(=O)N4CCNCC4)cc3)cc12,6.25% (inactive),
Cc1cc(NS(=O)(=O)c2ccc(NC(=O)Cc3ccc(F)c(Cl)c3)cc2)no1,-28.5% (inactive),
CCOc1ccc(CCNC(=O)c2ccc(N3N=C(C)CC3=O)cc2)cc1OCC,-9.7% (inactive),
O=C1CCCC2=C1C1(CCCOC1)N=C(Nc1nc3ccccc3o1)N2 (stereo not given),1.87% (inactive),
Cc1ccsc1C1N=C(Nc2nc3ccccc3o2)NC2=C1C(=O)CCC2 (stereo not given),-15.2% (inactive),
COC(=O)c1ccc(O)c2ncc(-c3ccc(C(=O)NCCCN(C)C)cc3)cc12,-8.91% (inactive),
CCOC(=O)c1[nH]c2c(c1C)C(=S)CC(c1ccco1)C2 (stereo not given),,39.8 µM (active)
CC(OC(=O)c1ccc(S(C)(=O)=O)c([N+](=O)[O-])c1)C(=O)NC1C2CC3CC(C2)CC1C3 (stereo not given),-24.3% (inactive),
Fc1ccc(NC(=S)Nc2nnc(-c3ccncc3)s2)cc1C(F)(F)F,-13% (inactive),
Cc1ccc(C(=O)NC(c2ccco2)c2cc(Cl)c3cccnc3c2O)cc1 (stereo not given),24.8% (inactive),
Oc1cccc2cc(N3CCCC3)cnc12,-10.6% (inactive),
COc1ccc2c(=O)n3nc(Nc4cccc(N5CCN(C)CC5)c4)sc3nc2c1,-15.4% (inactive),
Oc1cccc2cc(C3CC3)cnc12,3.33% (inactive),
NC(=O)c1cccc(-c2cnc3c(O)ccc(C(=O)O)c3c2)c1,-8.03% (inactive),
Cc1ccc(OCCn2c(CCNC(=O)c3ccsc3)nc3ccccc32)cc1,41.9% (inactive),
O=C(O)c1ccc(O)c2ncc(N3CCC(N4CCOCC4)C3)cc12 (stereo not given),15.3% (inactive),
NC(=O)C1CCN(c2nc(-c3ccccc3N)cs2)CC1,-1.7% (inactive),
O=C1CCC2=C1C1(CCCC1)N=C(Nc1nc3ccccc3o1)N2,2.61% (inactive),
